Among the data in PubChem BioAssay are z-score values, retold here.

The source made the active and inactive calls.
Further: test concentration not given here.

A short description of the first assay: basal HepG2 mitochondrial membrane potential changes, profiling panel, cell-based, JC-1 fluorescence, 24 h, 100 nL compound (AID 1167). The note with it: higher = more signal.
In turn, `COC(=O)[C@@]1(Cc2ccccc2)[C@H]2c3cc(C(=O)N4CCCC4)n(Cc4c(CO)[nH]cc(C)c4=O)c3C[C@H]2CN1C(=O)c1ccccc1` registered a z-score of -0.401.
Still for that read-out and setting: then `CCOc1cc(C(O)C2C=CC3C(=O)N(c4ccccc4)C(=O)C3N2Nc2ccc(C(C)C)cc2)ccc1O` (centres undefined), with -1.66.
With `CN(C)CCCCCCNC(=O)[C@@H]1C[C@@H]2C(=O)N3CCC[C@H]3C(=O)N2[C@@H]1c1ccc(O)cc1`, the z-score is 1.06.
`CCC(CC)C(O)C1C=CC2C(=O)N(c3ccccc3)C(=O)C2N1Nc1ccccc1` (centres undefined) displayed a z-score of -1.48.
Still for that read-out and setting: under `COC(=O)[C@@]1(Cc2ccc(OC)cc2)[C@H]2c3cc(C(=O)N4CCCC4)n(Cc4nc5ccccc5[nH]4)c3C[C@H]2CN1C(=O)c1ccccc1` stands -0.128; under `O=C1O[C@@H](c2ccccc2)[C@@H](c2ccccc2)N2[C@@H](c3ccc(OCCO)cc3)[C@]3(C(=O)Nc4ccc(C#CC5=CCCCC5)cc43)[C@@H](C(=O)N3CCCCCCC3)[C@H]12`, 0.226; under `O=C(O)[C@@]1(CCS(=O)(=O)c2ccccc2)N=C(c2ccc(OCCCO)cc2)O[C@H]1c1ccccc1`, 0.591.
`C=CCNC(=O)[C@@H]1[C@H]2C(=O)O[C@H](c3ccccc3)[C@H](c3ccccc3)N2[C@H](c2ccc(OCCO)cc2)[C@@]12C(=O)N(C(=O)OCCOC)c1ccc(C#CCC(C(=O)OC)C(=O)OC)cc12` returned a z-score of 0.366.
`[N-]=[N+]=Nc1ccccc1C[C@@]1(C(=O)N2CCCCC2)N=C(c2ccc(OCCCO)cc2)O[C@@H]1c1ccccc1` yielded a z-score of 0.819.
The compound `CC(=O)n1cc(C(O)C2C=CC3C(=O)NC(=O)C3N2Nc2ccccn2)c2ccccc21` (centres undefined) came in with a z-score of -0.743.
`O=C1OCCC=C[C@H]2OC34C=CCN(c5ccc(Cl)cc5)C(=O)[C@H]3N(CCCO)C(=O)[C@@H]4C12` (some centres undefined): the z-score was -0.00501.
Compound `CC(c1ccccc1)C(O)C1C=CC2C(=O)N(c3ccccc3)C(=O)C2N1Nc1ccccc1` (centres undefined) had a z-score of -2.36.
`CCOC(=O)C[C@H]1[C@H](OC(=O)c2ccc(-c3ccccc3)cc2)[C@@H](NC(=O)c2ccccc2)c2cc(OCCCO)ccc2N1C(=O)c1ccc2ccccc2n1` returned a z-score of 0.0102.
`CCCCN1CC=CC23O[C@@H]4C=CCOC(=O)[C@@H]4[C@H]2C(=O)N(CCCCCCO)[C@@H]3C1=O` (some centres undefined): the z-score is -0.71.
Consider `COc1ccc(-c2cc3c(c(Cc4ccccc4)n2)[Si](C(C)C)(C(C)C)OC3)cn1`, for which the z-score is -0.914.
Consider `COc1cc2c(cc1O)C(c1cccs1)N(Cc1ccc([N+](=O)[O-])o1)CC2` (centres undefined), for which the z-score was -0.771.
The compound `[N-]=[N+]=NCc1ccccc1[C@@H]1OC(c2ccc(OCCCO)cc2)=N[C@]1(CCS(=O)(=O)c1ccccc1)C(=O)N1CCCCC1` had a z-score of -0.132.
Still for that read-out and setting: under `CC(C)OC(=O)C=C1C[C@@H](c2cccc(Cl)c2)O[C@@H](c2cccc(Cl)c2)O1` stands -0.46; under `Cc1ccc(S[C@]2(C(=O)NCC(C)C)CC(=O)N(Cc3cc(C(F)(F)F)cc(C(F)(F)F)c3)[C@@H]2c2ccc(CO)cc2)cc1`, -0.444; under `O=C(O)[C@H](Cc1ccccc1)n1cc(-c2ccccc2)nn1`, -0.601.
`COC(=O)[C@@]1(Cc2ccc(OC)cc2)[C@H]2c3cc(C(=O)N(C)C)n(Cc4ccc(C(F)(F)F)nc4)c3C[C@H]2CN1C(=O)c1ccccc1` had a z-score of 0.117.
`CCCCC(O)C1C=CC2C(=O)N(C)C(=O)C2N1N1CCCCC1` (centres undefined) returned a z-score of -1.59.
The same measure, in the same setting: then `C=CCNC(=O)[C@H]1[C@@H]2C(=O)O[C@@H](c3ccccc3)[C@@H](c3ccccc3)N2[C@@H](c2ccc(O)cc2)[C@]12C(=O)Nc1ccc(C#CCCO)cc12`, with -0.757; and `CO[C@H]1O[C@H](CO)[C@@H](OC(=O)Nc2ccccc2-c2ccccc2)[C@H](OC(=O)Nc2ccccc2-c2ccccc2)[C@@H]1OC(=O)Nc1ccccc1-c1ccccc1`, with 0.0618.

The next assay is described as follows: basal 3T3-L1 adipocyte mitochondrial potential changes, profiling panel, cell-based, JC-1 fluorescence, 3T3-L1 adipocytes, 24 h, 100 nL compound (AID 1168). To be noted: JC-1 mitochondrial fluorescence, higher = more signal, called active from +8 up or from −8 down.
Turning to `COc1ccc(C(=O)Nc2cccc(CN3C(=O)[C@]4(O[C@H](CCn5cc(CCO)nn5)[C@@H]([Si](C)(C)c5ccc(OC)cc5)[C@@H]4C)c4ccccc43)c2)cc1`, the z-score is 1.51 (inactive).
`COC(=O)c1c2oc(c1C(=O)OC)C(=O)N[C@@H](C(C)C)Cn1cc(nn1)C1(CCCCC1)NC(=O)N[C@H](CO)CC2`: the z-score is 0.024 (inactive).
With `O=C1NC(=O)C2C1C=CC(C(O)c1ccc(-c3ccccc3)s1)N2Nc1ccc(Cl)cc1Cl` (centres undefined), the z-score was -1.08 (inactive).
Take `CCOC(=O)C[C@H]1[C@H](OC(=O)c2ccc(-c3ccccc3)cc2)[C@@H](NC(=O)c2ccccc2)c2cc(OCCCO)ccc2N1C(=O)Cc1ccc(OC)cc1`: the z-score is 0.285 (inactive).
Same read-out and setting: under `COC(=O)[C@@]1(Cc2ccc(OC)cc2)[C@H]2c3cc(C(=O)N4CCCC4)n(CCCNc4ncc(C(F)(F)F)cc4Cl)c3C[C@H]2CN1C(=O)c1ccccc1` stands -1.31 (inactive); under `CC(=CC1CCCCC1)[C@@H](NC(=O)c1cccnc1)c1ccc(-c2ccccc2)cc1`, -1.26 (inactive).
Same read-out and setting: under `C=CCC(OC(C)=O)[C@@H]1[C@@H](N(Cc2ccc(-c3cccc(C(F)(F)F)c3)o2)C(=O)Cc2ccc(OC)cc2)c2cc(OCCCO)ccc2N1C(=O)c1ccc2ccccc2c1` (some centres undefined) stands -0.75 (inactive).
Same read-out and setting: under `CCOC(=O)C1=CC[C@@H](c2ccccc2)N(S(=O)(=O)c2ccc(C)cc2)[C@H]1c1ccc(CC)cc1` stands -0.149 (inactive).
`O=c1cccc(-c2ccccc2Cl)o1`: the z-score was -0.428 (inactive).
For the compound `CCCCC(=C=CC[C@H](O)c1cccc(OCCO)c1)C[C@H](O)c1ccccn1`, the z-score is -1.63 (inactive).
Regarding `COc1ccc([Si](C)(C)[C@@H]2[C@@H](CC(=O)N3CCC[C@H]3CO)O[C@]3(C(=O)N(Cc4cccc(I)c4)c4ccccc43)[C@H]2C)cc1`, the z-score was -0.0158 (inactive).
Still for that read-out and setting: under `COC(=O)[C@@]1(Cc2ccccc2)[C@H]2c3cc(C(=O)N4CCCC4)n(Cc4c(CO)[nH]cc(C)c4=O)c3C[C@H]2CN1C(=O)c1ccccc1` stands -0.276 (inactive).
Regarding `CCOc1cc(C(O)C2C=CC3C(=O)N(c4ccccc4)C(=O)C3N2Nc2ccc(C(C)C)cc2)ccc1O` (centres undefined), the z-score is -0.457 (inactive).
The same measure, in the same setting: under `CN(C)CCCCCCNC(=O)[C@@H]1C[C@@H]2C(=O)N3CCC[C@H]3C(=O)N2[C@@H]1c1ccc(O)cc1` stands 0.342 (inactive).
As for `CCC(CC)C(O)C1C=CC2C(=O)N(c3ccccc3)C(=O)C2N1Nc1ccccc1` (centres undefined), the z-score is -2.32 (inactive).
Regarding `COC(=O)[C@@]1(Cc2ccc(OC)cc2)[C@H]2c3cc(C(=O)N4CCCC4)n(Cc4nc5ccccc5[nH]4)c3C[C@H]2CN1C(=O)c1ccccc1`, the z-score is -0.773 (inactive).
For the compound `O=C1O[C@@H](c2ccccc2)[C@@H](c2ccccc2)N2[C@@H](c3ccc(OCCO)cc3)[C@]3(C(=O)Nc4ccc(C#CC5=CCCCC5)cc43)[C@@H](C(=O)N3CCCCCCC3)[C@H]12`, the z-score is -4.13 (inactive).
On the same count and under the same terms, then `O=C(O)[C@@]1(CCS(=O)(=O)c2ccccc2)N=C(c2ccc(OCCCO)cc2)O[C@H]1c1ccccc1`, with -0.249 (inactive).
Regarding `C=CCNC(=O)[C@@H]1[C@H]2C(=O)O[C@H](c3ccccc3)[C@H](c3ccccc3)N2[C@H](c2ccc(OCCO)cc2)[C@@]12C(=O)N(C(=O)OCCOC)c1ccc(C#CCC(C(=O)OC)C(=O)OC)cc12`, the z-score was 0.0731 (inactive).
Take `[N-]=[N+]=Nc1ccccc1C[C@@]1(C(=O)N2CCCCC2)N=C(c2ccc(OCCCO)cc2)O[C@@H]1c1ccccc1`: the z-score was 0.883 (inactive).
Consider `CC(=O)n1cc(C(O)C2C=CC3C(=O)NC(=O)C3N2Nc2ccccn2)c2ccccc21` (centres undefined), for which the z-score was -0.424 (inactive).
In the case of `O=C1OCCC=C[C@H]2OC34C=CCN(c5ccc(Cl)cc5)C(=O)[C@H]3N(CCCO)C(=O)[C@@H]4C12` (some centres undefined), the z-score is 0.272 (inactive).
Regarding `CC(c1ccccc1)C(O)C1C=CC2C(=O)N(c3ccccc3)C(=O)C2N1Nc1ccccc1` (centres undefined), the z-score was -0.266 (inactive).
In the case of `CCOC(=O)C[C@H]1[C@H](OC(=O)c2ccc(-c3ccccc3)cc2)[C@@H](NC(=O)c2ccccc2)c2cc(OCCCO)ccc2N1C(=O)c1ccc2ccccc2n1`, the z-score was -0.811 (inactive).
On to `CCCCN1CC=CC23O[C@@H]4C=CCOC(=O)[C@@H]4[C@H]2C(=O)N(CCCCCCO)[C@@H]3C1=O` (some centres undefined), for which the z-score is -0.228 (inactive).
For the compound `COc1ccc(-c2cc3c(c(Cc4ccccc4)n2)[Si](C(C)C)(C(C)C)OC3)cn1`, the z-score was -1.19 (inactive).
`COc1cc2c(cc1O)C(c1cccs1)N(Cc1ccc([N+](=O)[O-])o1)CC2` (centres undefined): the z-score is 0.627 (inactive).
On to `[N-]=[N+]=NCc1ccccc1[C@@H]1OC(c2ccc(OCCCO)cc2)=N[C@]1(CCS(=O)(=O)c1ccccc1)C(=O)N1CCCCC1`, for which the z-score was -0.159 (inactive).
In the case of `CC(C)OC(=O)C=C1C[C@@H](c2cccc(Cl)c2)O[C@@H](c2cccc(Cl)c2)O1`, the z-score is 0.843 (inactive).
Same read-out and setting: then `Cc1ccc(S[C@]2(C(=O)NCC(C)C)CC(=O)N(Cc3cc(C(F)(F)F)cc(C(F)(F)F)c3)[C@@H]2c2ccc(CO)cc2)cc1`, with -0.612 (inactive).
Still for that read-out and setting: under `O=C(O)[C@H](Cc1ccccc1)n1cc(-c2ccccc2)nn1` stands -0.0821 (inactive); under `COC(=O)[C@@]1(Cc2ccc(OC)cc2)[C@H]2c3cc(C(=O)N(C)C)n(Cc4ccc(C(F)(F)F)nc4)c3C[C@H]2CN1C(=O)c1ccccc1`, -0.29 (inactive).
Regarding `CCCCC(O)C1C=CC2C(=O)N(C)C(=O)C2N1N1CCCCC1` (centres undefined), the z-score is -0.686 (inactive).
For the compound `C=CCNC(=O)[C@H]1[C@@H]2C(=O)O[C@@H](c3ccccc3)[C@@H](c3ccccc3)N2[C@@H](c2ccc(O)cc2)[C@]12C(=O)Nc1ccc(C#CCCO)cc12`, the z-score is 0.651 (inactive).
On the same count and under the same terms, then `CO[C@H]1O[C@H](CO)[C@@H](OC(=O)Nc2ccccc2-c2ccccc2)[C@H](OC(=O)Nc2ccccc2-c2ccccc2)[C@@H]1OC(=O)Nc1ccccc1-c1ccccc1`, with 1.6 (inactive).
